Experiment [1] deals with T1, GST-Nv-NF-kB (Ser allele) (Nematostella vectensis, UniProt A7UNT2 2-411).
T1 sequence: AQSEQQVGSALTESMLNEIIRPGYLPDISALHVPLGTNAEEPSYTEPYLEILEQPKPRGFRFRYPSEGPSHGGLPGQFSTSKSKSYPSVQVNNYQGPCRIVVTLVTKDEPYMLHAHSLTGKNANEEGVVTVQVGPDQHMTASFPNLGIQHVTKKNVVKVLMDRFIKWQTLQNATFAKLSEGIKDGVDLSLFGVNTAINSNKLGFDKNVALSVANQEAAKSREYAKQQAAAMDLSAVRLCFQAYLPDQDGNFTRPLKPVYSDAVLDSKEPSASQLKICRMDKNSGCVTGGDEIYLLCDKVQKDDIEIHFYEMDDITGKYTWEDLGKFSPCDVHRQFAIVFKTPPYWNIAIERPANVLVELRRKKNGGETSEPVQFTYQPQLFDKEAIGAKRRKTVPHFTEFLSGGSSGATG
As to the kind of experiment: protein-binding microarray (PBM); PBM: ~300 nM protein, 6 mM HEPES pH 7.8, 80 mM KCl, 0.5 mM EDTA, 0.5 mM EGTA, 6% glycerol, 35 ng/ul poly-dIdC, 1% milk, 1 h, room temperature; Ap Aiptasia and Nv Nematostella (sea anemones) / Co Capsaspora / Aq Amphimedon (sponge) / Dm Drosophila / Hu human; RHD is the Rel homology domain; high values mean tight binding. The conditions noted are these: dsDNA, one strand shown.

Experiment [2] concerns the target GST-Hu-p50 (Homo sapiens, UniProt P19838 7-356). The description is as above. The conditions noted are these: dsDNA, one strand shown.

GST-Hu-p50, sequence (P19838 7-356): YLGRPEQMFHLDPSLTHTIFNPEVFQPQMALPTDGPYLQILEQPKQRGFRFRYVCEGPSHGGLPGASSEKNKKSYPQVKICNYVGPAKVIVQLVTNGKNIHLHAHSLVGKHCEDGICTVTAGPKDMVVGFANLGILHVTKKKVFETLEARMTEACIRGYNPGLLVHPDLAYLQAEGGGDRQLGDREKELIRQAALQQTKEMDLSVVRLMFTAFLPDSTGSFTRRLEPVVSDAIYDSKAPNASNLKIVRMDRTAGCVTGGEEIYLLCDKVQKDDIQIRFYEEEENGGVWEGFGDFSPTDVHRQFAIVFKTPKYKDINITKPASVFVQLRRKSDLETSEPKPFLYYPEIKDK

For the sequence “CCGATTAACATCAAAACAGCCCCTGATGTTAATCGGGTCTTGATTCGCTTGACGCTGCTG”, the figures for the binding signal in experiment [1] and in experiment [2] were 3.68 z-score and 4.54 z-score, respectively.

For “CCGATTAACATCAGAAAATTACCTGATGTTAATCGGGTCTTGATTCGCTTGACGCTGCTG”, the figures for the binding signal in experiment [1] and in experiment [2] were 5.7 z-score and 4.34 z-score, respectively.

In the case of “CCGATTAACATCAAGCAACCCCCTGATGTTAATCGGGTCTTGATTCGCTTGACGCTGCTG”, the binding signal turned out to be 3.95 z-score in experiment [1] and 4.45 z-score in experiment [2].

“CCGATTAACATCAGGACACCCCCTGATGTTAATCGGGTCTTGATTCGCTTGACGCTGCTG”: the binding signal in experiment [1] was 3.79 z-score; in experiment [2], 5.24 z-score.

Take “CCGATTAACATCAGGAACCCCCATGATGTTAATCGGGTCTTGATTCGCTTGACGCTGCTG”: the binding signal in experiment [1] was found to be 4.62 z-score; in experiment [2], 5.23 z-score.

On to “CCGATTAACATCAGGATTGCCCCTGATGTTAATCGGGTCTTGATTCGCTTGACGCTGCTG”, for which the binding signal in experiment [1] was found to be 2.73 z-score; in experiment [2] it was 3.69 z-score.

For the sequence “CCGATTAACATCATCCGGGAAAATGATGTTAATCGGGTCTTGATTCGCTTGACGCTGCTG”, the binding signal came to 5.1 z-score in experiment [1] and 2.14 z-score in experiment [2].

As to “CCGATTAACATCAATATACCCCCTGATGTTAATCGGGTCTTGATTCGCTTGACGCTGCTG”, the binding signal amounted to 5.46 z-score in experiment [1] and 4.42 z-score in experiment [2].

On to “CCGATTAACATCAGGGTATTTACTGATGTTAATCGGGTCTTGATTCGCTTGACGCTGCTG”, for which the binding signal is 4.72 z-score in experiment [1] and 5.1 z-score in experiment [2].

Turning to “CCGATTAACATCACGGGGTTCCCTGATGTTAATCGGGTCTTGATTCGCTTGACGCTGCTG”, the binding signal in experiment [1] was 1.48 z-score; in experiment [2], 2.59 z-score.

On to “CCGATTAACATCACCAAAACCCCTGATGTTAATCGGGTCTTGATTCGCTTGACGCTGCTG”, for which the binding signal came out at 4.14 z-score in experiment [1] and 4.83 z-score in experiment [2].

Turning to “CCGATTAACATCAGGCATTTCCCTGATGTTAATCGGGTCTTGATTCGCTTGACGCTGCTG”, the results for the binding signal in experiment [1] and in experiment [2] were 3.99 z-score and 3.68 z-score, respectively.

As for “CCGATTAACATCAGGAATTACCATGATGTTAATCGGGTCTTGATTCGCTTGACGCTGCTG”, the binding signal is 2.03 z-score in experiment [1] and 2.05 z-score in experiment [2].

For “CCGATTAACATCAGGGAAAGAAATGATGTTAATCGGGTCTTGATTCGCTTGACGCTGCTG”, the values for the binding signal in experiment [1] and in experiment [2] were 3.86 z-score and 2.62 z-score, respectively.

As for “CCGATTAACATCAGGGACTCCCATGATGTTAATCGGGTCTTGATTCGCTTGACGCTGCTG”, the binding signal in experiment [1] came out at 3.88 z-score; in experiment [2] it was 3.34 z-score.

“CCGATTAACATCAGGGAAGTCCATGATGTTAATCGGGTCTTGATTCGCTTGACGCTGCTG”: the binding signal in experiment [1] amounted to 1.93 z-score; in experiment [2] it was 1.11 z-score.

Consider “CCGATTAACATCAAATATACCCATGATGTTAATCGGGTCTTGATTCGCTTGACGCTGCTG”, for which the binding signal was determined as 1.7 z-score in experiment [1] and 1.83 z-score in experiment [2].

Regarding “CCGATTAACATCAGGGAAAGTAATGATGTTAATCGGGTCTTGATTCGCTTGACGCTGCTG”, the results for the binding signal in experiment [1] and in experiment [2] were 5.14 z-score and 3.58 z-score, respectively.

As for “CCGATTAACATCAGAGTTTCCCATGATGTTAATCGGGTCTTGATTCGCTTGACGCTGCTG”, the binding signal came to 3.14 z-score in experiment [1] and 2.22 z-score in experiment [2].

Turning to “CCGATTAACATCAGGGGAGCACCTGATGTTAATCGGGTCTTGATTCGCTTGACGCTGCTG”, the binding signal in experiment [1] was found to be 3.94 z-score; in experiment [2], 4.33 z-score.

Consider “CCGATTAACATCAAGGGGGTCCCTGATGTTAATCGGGTCTTGATTCGCTTGACGCTGCTG”, for which the values for the binding signal in experiment [1] and in experiment [2] were 3.02 z-score and 3.68 z-score, respectively.

With “CCGATTAACATCACCCACGAGGGTGATGTTAATCGGGTCTTGATTCGCTTGACGCTGCTG”, the binding signal in experiment [1] worked out at 1.02 z-score; in experiment [2], 2.01 z-score.

Consider “CCGATTAACATCACCGCCCCCCCTGATGTTAATCGGGTCTTGATTCGCTTGACGCTGCTG”, for which the binding signal in experiment [1] was found to be 4.44 z-score; in experiment [2] it was 4.53 z-score.

As to “CCGATTAACATCAACATGGGAATTGATGTTAATCGGGTCTTGATTCGCTTGACGCTGCTG”, the binding signal in experiment [1] is 1.75 z-score; in experiment [2] it was 1.37 z-score.

On to “CCGATTAACATCAGAATAACCCCTGATGTTAATCGGGTCTTGATTCGCTTGACGCTGCTG”, for which the results for the binding signal in experiment [1] and in experiment [2] were 3.11 z-score and 4.22 z-score, respectively.

In the case of “CCGATTAACATCAGACCTTCCCCTGATGTTAATCGGGTCTTGATTCGCTTGACGCTGCTG”, the binding signal in experiment [1] came to 4.59 z-score; in experiment [2], 4.03 z-score.

For the sequence “CCGATTAACATCACCCGATTCCCTGATGTTAATCGGGTCTTGATTCGCTTGACGCTGCTG”, the binding signal in experiment [1] stood at 4.07 z-score; in experiment [2], 2.39 z-score.

“CCGATTAACATCAGGGACCTCCCTGATGTTAATCGGGTCTTGATTCGCTTGACGCTGCTG”: the results for the binding signal in experiment [1] and in experiment [2] were 1.67 z-score and 3.27 z-score, respectively.

Take “CCGATTAACATCACGGGAAGTCCTGATGTTAATCGGGTCTTGATTCGCTTGACGCTGCTG”: the binding signal in experiment [1] stood at 1.71 z-score; in experiment [2], 1.59 z-score.

For the sequence “CCGATTAACATCAAGAATTCCCGTGATGTTAATCGGGTCTTGATTCGCTTGACGCTGCTG”, the binding signal in experiment [1] amounted to 5.52 z-score; in experiment [2], 4.39 z-score.

For the sequence “CCGATTAACATCAGGGGTGGGAATGATGTTAATCGGGTCTTGATTCGCTTGACGCTGCTG”, the binding signal is 1.67 z-score in experiment [1] and 1.53 z-score in experiment [2].

For the sequence “CCGATTAACATCACACATTTCCCTGATGTTAATCGGGTCTTGATTCGCTTGACGCTGCTG”, the binding signal worked out at 4.87 z-score in experiment [1] and 3.2 z-score in experiment [2].

“CCGATTAACATCAGACATTCCCATGATGTTAATCGGGTCTTGATTCGCTTGACGCTGCTG”: the binding signal in experiment [1] was determined as 2.32 z-score; in experiment [2] it was 1.02 z-score.

Turning to “CCGATTAACATCAGGGAATCAGATGATGTTAATCGGGTCTTGATTCGCTTGACGCTGCTG”, the binding signal stood at 2.02 z-score in experiment [1] and 1.19 z-score in experiment [2].

As for “CCGATTAACATCAAGAATTCCCATGATGTTAATCGGGTCTTGATTCGCTTGACGCTGCTG”, the binding signal worked out at 5.01 z-score in experiment [1] and 4.34 z-score in experiment [2].

Values taken from publication PMC5700166.
